# Screening results: PubChem BioAssay, The Scripps Research Institute Molecular Screening Center
# EBNA-1 inh: EBNA-1 DNA-binding inhibitors, primary screen, biochemical, fluorescence polarization; inhibition, % at 14.8 µM; actives 0.34% (n = 300,000); AID 1950, 2009; in the data active = inhibition above about 28%
# ZTA DNA inh: counter-screen for EBNA-1 inhibitors: inhibitors of Epstein-Barr virus ZTA; P03206; ZTA-DNA binding, fluorescence polarization; inhibition, % at 11 µM; actives 0.15% (n = 320,000); in the data active = inhibition above about 33%
# Target sequence (P03206 whole entry, looked up): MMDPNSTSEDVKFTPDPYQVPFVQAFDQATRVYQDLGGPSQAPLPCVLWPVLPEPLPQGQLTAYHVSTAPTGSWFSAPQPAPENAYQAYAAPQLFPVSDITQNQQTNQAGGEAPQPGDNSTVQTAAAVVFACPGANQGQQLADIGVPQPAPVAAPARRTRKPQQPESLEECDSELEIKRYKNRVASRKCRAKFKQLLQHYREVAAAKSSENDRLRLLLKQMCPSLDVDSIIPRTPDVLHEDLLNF
# pPAFAH FP inh: pPAFAH enzyme inhibitors, primary screen, biochemical, fluorescence polarization, human; Platelet-activating factor acetylhydrolase (Homo sapiens), Q13093; recombinant pPAFAH, FP-rhodamine probe fluorescence polarization; inhibition, % at 3.39 µM; actives 1.5% (n = 330,000);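 active = inhibition above the mean inhibition across the screen plus 3 SD, cut at about 25% in these data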;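 note: inhibitors block binding of the rhodamine activity-based probe so polarization drops; 0% = enzyme with DMSO and 100% = wells lacking pPAFAH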
# PAFAH2 inh: PAFAH2 enzyme inhibitors, primary screen, biochemical, fluorescence polarization, human. recombinant PAFAH2, FP-rhodamine activity probe. AID 492956, 2010. actives 0.99% (n = 340,000). inhibition, % at 3.39 µM;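 active = inhibition above the mean over all tested compounds plus 3 SD, cut at about 30% in these data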;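 note: inhibitors block probe labeling of enzyme so polarization drops; 0% = enzyme with DMSO and 100% = wells lacking PAFAH2 protein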
# PAFAH1B3 inh: PAFAH1B3 enzyme inhibitors, primary screen, biochemical, fluorescence polarization, human; AID 492972, 2010; recombinant PAFAH1B3, FP-rhodamine probe; inhibition, % at 3.39 µM; actives 0.28% (n = 340,000);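 active = inhibition above the screen-wide average of all tested compounds plus 3 SD, cut at about 25% in these data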;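 note: 0% = enzyme with DMSO only and 100% = wells lacking PAFAH1B3 protein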
# PAFAH1B2 inh: PAFAH1B2 enzyme inhibitors, primary screen, biochemical, fluorescence polarization, human. AID 492953, 2010. inhibition, % at 3.39 µM. actives 1.2% (n = 340,000). recombinant PAFAH1B2, FP-rhodamine activity probe;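 active = inhibition above the mean of all tested compounds plus 3 SD, cut at about 24% in these data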;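 note: 0% = enzyme with DMSO and 100% = wells lacking PAFAH1B2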
# Target sequence (P68402 whole entry, looked up): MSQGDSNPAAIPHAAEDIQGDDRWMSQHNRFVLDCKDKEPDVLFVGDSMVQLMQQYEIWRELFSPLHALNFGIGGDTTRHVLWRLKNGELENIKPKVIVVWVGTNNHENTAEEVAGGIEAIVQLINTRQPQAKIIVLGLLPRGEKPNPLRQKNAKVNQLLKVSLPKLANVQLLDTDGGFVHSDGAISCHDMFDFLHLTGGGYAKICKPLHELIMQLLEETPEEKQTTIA
# The depositor's hits bear a star; . = no result given. Compounds with a hit are over-represented: about 2.9% of the library has one in this group of screens.
SMILES,EBNA-1 inh,ZTA DNA inh,pPAFAH FP inh,PAFAH2 inh,PAFAH1B3 inh,PAFAH1B2 inh
O=C(N/N=C/c1cc([N+](=O)[O-])ccc1O)NC12CC3CC(CC(C3)C1)C2,4.0,13.8,18.9,22.8,10.4,87.9*
COc1cccc(C(=O)OCC(=O)NC23CC4CC(CC(C4)C2)C3)c1,.,.,26.7*,81.6*,12.1,19.3
COC(=O)/C(C#N)=C/c1ccc(-c2ccc(S(N)(=O)=O)cc2)o1,8.4,3.7,8.2,-0.1,4.4,0.6
O=C(CN1CCN(Cc2ccc(F)cc2Cl)C1=O)NCCc1ccc(Cl)cc1,14.3,24.8,34.4*,-5.9,0.1,17.9
CN(Cc1ccc(F)cc1)C(=O)c1cccc(NS(=O)(=O)c2ccccc2)c1,8.9,-5.2,25.3*,3.9,-2.3,12.9
Cc1cc(C)c(-n2c(C)cc(/C=C3/NC(=O)NC3=O)c2C)c(C)c1,3.9,3.7,27.3*,.,.,.
C[C@@H]1CN([C@@H](C)CO)C(=O)c2cc(NS(C)(=O)=O)ccc2O[C@@H]1CN(C)S(=O)(=O)c1ccccc1,.,.,-2.0,0.3,6.4,4.1
CCCOc1ccc(N)cc1N,-3.2,-7.3,26.3*,8.3,15.3,7.7
O=c1[nH]n2c(=O)c3c([nH]c2c1N=Nc1cccc(C(F)(F)F)c1)CCCC3,26.6,22.2,28.1*,23.7,15.5,30.4*
O=S(=O)(Nc1ccccn1)c1ccc(Cl)c2ccccc12,-4.5,-0.6,-4.7,7.9,-1.5,7.1
O=C(Cn1nc(C(=O)O)c2ccccc2c1=O)Nc1ccc2c(c1)C(=O)c1ccccc1C2=O,0.1,0.9,6.3,.,.,.
CCOc1ccc(NS(=O)(=O)c2cc3c4c(c2)C(C)C(=O)N4CCC3)cc1 (configuration not stated),-8.0,-11.7,25.9*,2.7,4.5,2.4
O=C(N/N=C/c1ccc(-c2ccccc2[N+](=O)[O-])o1)c1cccnc1,-6.9,-1.9,10.8,10.2,16.2,10.6
O=C1C(Cl)=C(N2CCN(c3ccccc3[N+](=O)[O-])CC2)C(=O)c2ccccc21,-1.3,4.3,16.2,40.0*,48.6*,28.3*
C=CCn1c(SCc2ccc(Cl)cc2)nc2c1c(=O)[nH]c(=O)n2C,-3.7,-2.3,2.1,6.3,8.5,25.2*
Cc1ccc(C)n1-c1cccc(C(=O)O)c1,26.7,77.5*,62.6*,.,.,.
CCN(c1ccccc1)S(=O)(=O)c1cc(C(=O)O)ccc1C,-3.2,4.8,14.8,15.8,16.1,52.7*
CC(=O)N1CCCc2cc(S(=O)(=O)N3CCCC(C(=O)Nc4cccc(C)c4)C3)ccc21 (configuration not stated),-12.1,-4.0,33.1*,-0.1,9.8,0.3
O=C(Cc1cccc(NC(=O)C2CCN(C(=O)C3CCC3)CC2)c1)Nc1cccc(C(=O)N2CCOCC2)c1,.,.,.,0.4,8.4,5.8
CC(=O)Nc1cccc(-c2cc(-c3c(Cl)cccc3Cl)no2)c1,-3.6,4.4,28.4*,-1.6,-2.1,-0.3
Cc1ccc(C)n1-c1ccc(N(C)C)cc1,108.7*,180.5*,9.5,-0.3,2.5,1.6
CC12CC3CC(C)(C1)CC(C(=O)N1CCN(C(=O)c4ccco4)CC1)(C3)C2,0.7,-14.6,6.0,5.9,11.2,35.5*
Oc1oc(-c2ccccc2)nc1C=Nc1ccccc1,9.0,16.4,3.2,27.9,6.3,4.8
CC(C)c1ccc(C(C)NCCS(=O)(=O)c2ccc(Br)cc2)cc1 (configuration not stated),-0.5,-0.7,1.6,-5.2,-4.6,26.0*
CSC(=Nc1ccccc1)C(C#N)c1nc2ccccc2[nH]1 (configuration not stated),-6.4,6.8,31.2*,3.1,10.2,-0.6
SMILES,EBNA-1 inh,ZTA DNA inh,pPAFAH FP inh,PAFAH2 inh,PAFAH1B3 inh,PAFAH1B2 inh
O=C(CSc1ccc2ccccc2c1)NCc1cccs1,-8.1,2.9,-4.7,-2.4,3.8,26.2*
Cc1sc2nc(SCC(=O)NCc3ccco3)n(C)c(=O)c2c1C,0.0,5.8,5.6,-1.1,4.9,4.8
COc1ccc(/C=C/C(=O)Nc2ccccc2Cl)cc1S(=O)(=O)N1CCOCC1,-4.1,1.7,1.9,-1.4,1.8,-0.5
CC(=O)Oc1c(I)cc(I)cc1C(=O)Nc1ccc(Cl)cc1,5.6,1.8,25.5*,3.1,10.4,24.8*
O=C(CSc1nccn1-c1ccc(Cl)cc1)N1CCCc2ccccc21,4.1,-16.4,1.1,-2.4,-4.5,25.4*
CCCOc1cc(N)ccc1C(=O)OCCN(CC)CC,4.4,8.1,1.5,-12.5,-2.6,1.8
COc1ccc(S(=O)(=O)Nc2ccc3c(c2)C(=O)N([C@H](C)CO)C[C@H](C)[C@@H](CN(C)S(=O)(=O)c2ccc(OC)cc2)O3)cc1,.,.,.,2.9,1.3,18.6
CCOc1ccc(NC(=S)NS(=O)(=O)c2cc(Br)ccc2OCC)cc1,-1.4,-7.8,3.8,.,.,.
CS(=O)(=O)N(CC(=O)N1CCCCCC1)c1cccc(F)c1,7.0,-6.3,6.4,1.1,1.2,2.3
CC(C)(C)c1ccc2c(c1)OC(C(=O)N/N=C/c1ccc([N+](=O)[O-])o1)CO2 (configuration not stated),-8.3,7.1,28.2*,.,.,.
O=C(CSc1nnc(-c2c[nH]c3ccccc23)o1)NCC1CCCO1 (configuration not stated),.,5.9,0.3,-0.9,-0.3,5.2
Cc1cccc(-c2nsc(SCC(=O)Nc3ccc4c(c3)OCO4)n2)c1,-2.8,-18.4,3.2,2.4,-1.1,3.0
CCOC(=O)[C@@H]1[C@H]2COc3cc(OC)ccc3[C@@H]2N2C(=O)N(c3ccccc3)C(=O)[C@@]12C,.,.,4.7,-0.8,8.1,-1.7
O=C(COC(=O)Cc1c(Cl)cccc1Cl)NC1CCCC1,.,.,-0.2,10.1,0.2,5.8
Cc1ccc(S(=O)(=O)Nc2ccc(NC(=O)c3ccc(F)cc3)cc2)cc1,10.2,0.8,30.2*,0.9,5.9,3.8
Cc1cn(CC(=O)NCC(C)c2ccccc2)c(=O)[nH]c1=O (configuration not stated),.,.,.,-5.3,10.1,2.6
COC(=O)CC(NC(=O)CN1CCN(c2ccc(F)cc2)CC1)c1cccc(F)c1 (configuration not stated),1.5,-18.4,0.1,-5.0,3.6,2.6
CC(C)(C)NC(=O)CN(CCc1ccccc1)C(=O)c1csnn1,3.1,4.1,0.5,-5.1,4.5,-2.5
CCNC(=O)C(=O)N/N=C/c1cc([N+](=O)[O-])ccc1O,-1.9,-7.1,4.2,-2.1,4.1,3.6
